An excerpt weighted towards active compounds, which were near 27% of everything screened.
CYP2C9 act: human CYP2C9 activators, primary screen, biochemical, luminescence; activation factor at 5 µM; recombinant CYP2C9, luciferin-H conversion; active compounds read high; factor 1 = untreated enzyme, 0 = blocked; Cytochrome P450 2C9 (Homo sapiens), P11712; 96,000 tested, 1.4% active;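 active means activation factor of 2 or more for CYP2C9 at a 5 µM dose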
EphB4 ephrin blk: EphB4-ephrin-B2 interaction antagonists, primary screen, biochemical, TNYL-RAW peptide probe, fluorescence polarization | Ephrin type-B receptor 4 (Homo sapiens), P54760 | EphB4 LBD / TNYL-RAW-Alexa532 peptide | inhibition, % at 7 µM | 97,000 tested, 0.15% active | AID 720, 2007;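 active means inhibition above the screen-wide mean inhibition plus 3 SD, cut at about 15% in these data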
Target sequence (P54760 whole entry, looked up, the tested form may be a part): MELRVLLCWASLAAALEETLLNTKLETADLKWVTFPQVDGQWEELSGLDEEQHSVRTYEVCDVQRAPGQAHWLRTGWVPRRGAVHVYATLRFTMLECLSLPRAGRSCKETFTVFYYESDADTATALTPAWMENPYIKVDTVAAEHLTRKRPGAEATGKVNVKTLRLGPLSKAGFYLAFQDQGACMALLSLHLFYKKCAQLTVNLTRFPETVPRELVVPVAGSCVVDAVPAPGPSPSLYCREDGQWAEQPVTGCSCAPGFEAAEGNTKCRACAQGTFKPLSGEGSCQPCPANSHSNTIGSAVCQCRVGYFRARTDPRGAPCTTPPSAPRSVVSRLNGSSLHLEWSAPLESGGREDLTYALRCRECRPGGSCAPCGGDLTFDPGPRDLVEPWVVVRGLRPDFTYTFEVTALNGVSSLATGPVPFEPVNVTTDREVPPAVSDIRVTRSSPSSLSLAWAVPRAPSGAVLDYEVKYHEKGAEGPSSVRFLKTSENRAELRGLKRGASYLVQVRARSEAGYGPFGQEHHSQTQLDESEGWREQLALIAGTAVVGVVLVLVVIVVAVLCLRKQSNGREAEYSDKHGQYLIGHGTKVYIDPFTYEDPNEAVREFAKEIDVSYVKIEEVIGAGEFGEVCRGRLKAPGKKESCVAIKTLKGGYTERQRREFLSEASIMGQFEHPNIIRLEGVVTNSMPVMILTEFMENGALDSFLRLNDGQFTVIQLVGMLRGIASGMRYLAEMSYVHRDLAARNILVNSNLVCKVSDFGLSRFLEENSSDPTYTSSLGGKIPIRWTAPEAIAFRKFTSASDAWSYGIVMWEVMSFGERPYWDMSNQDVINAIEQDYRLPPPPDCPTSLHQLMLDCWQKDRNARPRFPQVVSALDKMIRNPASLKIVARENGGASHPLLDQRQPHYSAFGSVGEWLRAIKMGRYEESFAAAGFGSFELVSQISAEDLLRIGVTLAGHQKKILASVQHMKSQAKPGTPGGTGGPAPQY
CYP2C19 inhib: blockers of cytochrome P450 2C19 activity – biochemical, luminescence, ADME assay, primary screen | P33261 | CYP2C19 Supersomes, luciferin-H EGE luminescence, 30 min | inhibition, % at 5 µM | 96,000 tested, 21% active;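 active means CYP2C19 inhibition above a set limit at 5 µM in the primary screen, cut at about 50% in these data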
CYP2C9 inhib: blockers of cytochrome P450 2C9 activity – biochemical, luminescence, ADME assay, primary screen | CYP2C9 Supersomes, luciferin-H conversion | inhibition, % at 5 µM | 96,000 tested, 20% active;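 active means blocking of liver enzyme CYP2C9 beyond about 50% at 5 µM, limit read from the data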
CYP2C19 activ: human CYP2C19 activators, primary screen, biochemical, luminescence; Cytochrome P450 2C19 (Homo sapiens), P33261; recombinant CYP2C19, luciferin-H EGE luminescence; active compounds read high; 0 = fully inhibited enzyme, 1 = untreated enzyme; activation factor at 5 µM; 96,000 tested, under 10 active;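 active means activation factor of at least 2 at 5 µM in the primary screen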
A number is an active result.

Results for CCn1cnc2cc(NCc3ccncc3)ccc21 ?
CYP2C9 act: inactive; EphB4 ephrin blk: inactive; CYP2C19 inhib: inactive; CYP2C9 inhib: 62; CYP2C19 activ: inactive

Results for C/C(=C\C(=O)c1ccc(Cl)cc1)Nc1ccc(N2CCOCC2)cc1 ?
CYP2C9 act: inactive; EphB4 ephrin blk: inactive; CYP2C19 inhib: inactive; CYP2C9 inhib: inactive; CYP2C19 activ: inactive

Results for CCOC(=O)N1CCC(NC(=O)CCN2C(=O)COc3ccccc32)CC1 ?
CYP2C9 act: inactive; EphB4 ephrin blk: inactive; CYP2C19 inhib: inactive; CYP2C9 inhib: inactive; CYP2C19 activ: inactive

What do the screens show for `CCCCC(=O)Nc1ccc(NC(=O)c2cccnc2)cn1`?
CYP2C9 act: inactive; EphB4 ephrin blk: inactive; CYP2C19 inhib: inactive; CYP2C9 inhib: inactive; CYP2C19 activ: inactive

Results for N#Cc1nc(-c2ccc(OCc3ccccc3)cc2)oc1NCc1cccnc1 ?
CYP2C9 act: inactive; EphB4 ephrin blk: inactive; CYP2C19 inhib: inactive; CYP2C9 inhib: inactive; CYP2C19 activ: inactive

Results for CCN(CC)CCCNC(=O)Cn1cc2c(n1)CCC(C)C2 (stereo unspecified) ?
CYP2C9 act: inactive; CYP2C19 inhib: inactive; CYP2C9 inhib: inactive; CYP2C19 activ: inactive

How did CC(C)C(=O)OCCN=C1NS(=O)(=O)c2ccccc21 do in these assays?
CYP2C9 act: inactive; EphB4 ephrin blk: inactive; CYP2C19 inhib: inactive; CYP2C9 inhib: inactive; CYP2C19 activ: inactive

What do the screens show for `CC(=O)/C=N/Nc1ccccc1`?
CYP2C9 act: inactive; EphB4 ephrin blk: inactive; CYP2C19 inhib: inactive; CYP2C9 inhib: 60; CYP2C19 activ: inactive

How did CN(C)CCCN1C(=O)CSC1c1ccccc1 (stereo unspecified) do in these assays?
CYP2C9 act: inactive; EphB4 ephrin blk: inactive; CYP2C19 inhib: inactive; CYP2C9 inhib: inactive; CYP2C19 activ: inactive

How did C/C(N)=C(/C#N)C(=O)CSc1nnnn1-c1ccc(C)cc1 do in these assays?
CYP2C9 act: inactive; EphB4 ephrin blk: inactive; CYP2C19 inhib: 51.6; CYP2C9 inhib: inactive; CYP2C19 activ: inactive

Results for O=C(CSc1nnc(-c2ccccc2Cl)o1)Nc1ccc2c(c1)OCCO2 ?
EphB4 ephrin blk: inactive

How did C=CCn1c(SCC(=O)c2cc(C)n(Cc3cccs3)c2C)nnc1-c1ccncc1 do in these assays?
CYP2C9 act: inactive; CYP2C19 inhib: inactive; CYP2C9 inhib: inactive; CYP2C19 activ: inactive

How did CCOC(=O)c1[nH]c(C)c(C(=O)N2CCOCC2)c1C do in these assays?
CYP2C9 act: inactive; EphB4 ephrin blk: inactive; CYP2C19 inhib: inactive; CYP2C9 inhib: inactive; CYP2C19 activ: inactive

Results for CCc1ccc(-c2nn(Cc3ccccc3)cc2/C=C/C(=O)O)cc1 ?
CYP2C9 act: inactive; EphB4 ephrin blk: inactive; CYP2C19 inhib: inactive; CYP2C9 inhib: inactive; CYP2C19 activ: inactive

What do the screens show for `COc1cc(NC(=S)NN2CCOCC2)cc(OC)c1`?
EphB4 ephrin blk: inactive

How did N#CC1=C(SCC(N)=O)NC2=C(C(=O)c3ccccc32)C1c1ccc(Cl)cc1 (stereo unspecified) do in these assays?
CYP2C9 act: inactive; EphB4 ephrin blk: inactive; CYP2C19 inhib: inactive; CYP2C9 inhib: 63; CYP2C19 activ: inactive

Results for CCc1nnc(NC(=O)CSc2nc(-c3ccc(OC)cc3)ns2)s1 ?
CYP2C9 act: inactive; EphB4 ephrin blk: inactive; CYP2C19 inhib: inactive; CYP2C9 inhib: 71.6; CYP2C19 activ: inactive

Results for COc1nc(OC)nc(N2CCCCCC2)n1 ?
EphB4 ephrin blk: inactive

How did CCCCCCCCCCS(=O)(=O)N/N=C/c1ccc([N+](=O)[O-])cc1 do in these assays?
CYP2C9 act: inactive; EphB4 ephrin blk: inactive; CYP2C19 inhib: inactive; CYP2C9 inhib: inactive; CYP2C19 activ: inactive

Results for O=C(Nc1ccccc1Cl)N1CCn2c(nc3ccccc32)C1 ?
CYP2C9 act: inactive; EphB4 ephrin blk: inactive; CYP2C19 inhib: 52; CYP2C9 inhib: inactive; CYP2C19 activ: inactive

What do the screens show for `COc1ccc(OC)c(S(=O)(=O)N2CCc3ccccc32)c1`?
CYP2C9 act: inactive; EphB4 ephrin blk: inactive; CYP2C19 inhib: 77; CYP2C9 inhib: inactive; CYP2C19 activ: inactive

How did O=C1Nc2ccccc2C(O)(C(=O)NCc2ccco2)N1c1ccc(Cl)c(Cl)c1 (stereo unspecified) do in these assays?
CYP2C9 act: inactive; EphB4 ephrin blk: inactive; CYP2C19 inhib: inactive; CYP2C9 inhib: inactive; CYP2C19 activ: inactive

Results for C=CCc1ccc(OCCCCN2CC(C)OC(C)C2)c(OC)c1 (stereo unspecified) ?
CYP2C9 act: inactive; EphB4 ephrin blk: inactive; CYP2C19 inhib: inactive; CYP2C9 inhib: inactive; CYP2C19 activ: inactive

Results for COCCn1c(=N)c(C(=O)NCCc2ccccc2)cc2c(=O)n3cccc(C)c3nc21 ?
EphB4 ephrin blk: inactive

Results for Cc1cc(N(C)Cc2ccccc2)nc(-c2ccccc2)n1 ?
CYP2C9 act: inactive; EphB4 ephrin blk: inactive; CYP2C19 inhib: 96.5; CYP2C9 inhib: 79.9; CYP2C19 activ: inactive

Results for CCCC(=O)Nc1cc(C)c(NC(=O)c2ccccn2)cn1 ?
CYP2C9 act: inactive; EphB4 ephrin blk: inactive; CYP2C19 inhib: 54.5; CYP2C9 inhib: inactive; CYP2C19 activ: inactive

What do the screens show for `O=C(NCC1COc2ccccc2O1)c1ccccc1` (stereo unspecified)?
CYP2C9 act: inactive; EphB4 ephrin blk: inactive; CYP2C19 inhib: 95; CYP2C9 inhib: inactive; CYP2C19 activ: inactive

Results for Cc1cccc(OCCCOc2cccc3cccnc23)c1C ?
CYP2C9 act: inactive; EphB4 ephrin blk: inactive; CYP2C19 inhib: 56; CYP2C9 inhib: inactive; CYP2C19 activ: inactive

How did COC(=O)COc1ccc(S(=O)(=O)NCc2ccco2)cc1 do in these assays?
CYP2C9 act: inactive; EphB4 ephrin blk: inactive; CYP2C19 inhib: 60; CYP2C9 inhib: inactive; CYP2C19 activ: inactive

How did COc1ccccc1NS(=O)(=O)c1cc(Cl)ccc1OC do in these assays?
CYP2C9 act: inactive; CYP2C19 inhib: 97; CYP2C9 inhib: inactive; CYP2C19 activ: inactive

What do the screens show for `COc1ccc(C(c2nnnn2C2CCCCC2)N2CCN(c3ccc(OC)cc3)CC2)cc1` (stereo unspecified)?
CYP2C9 act: inactive; EphB4 ephrin blk: inactive; CYP2C19 inhib: 72; CYP2C9 inhib: 85; CYP2C19 activ: inactive

How did CCC(=O)Nc1cc(NC(=O)CSc2ncc(-c3ccc(F)cc3)n2Cc2ccco2)ccc1C do in these assays?
CYP2C9 act: inactive; EphB4 ephrin blk: inactive; CYP2C19 inhib: 91; CYP2C9 inhib: 95; CYP2C19 activ: inactive

Screens deposited in PubChem BioAssay by several laboratories.
